Results published in the supplement of paper PMC4466236.
The full ranking holds about 33,000 sequences; the median of “E-score (dimensionless, -0.5 to 0.5)” is about -0.058, and the highest 2% start at about 0.35. The full list was thinned out, with the highest values kept by preference.

These sequences were tested on MvaT (assay: PBM 8-mer E-score (mean of HK and ME arrays) (E-score (dimensionless, -0.5 to 0.5)); higher = stronger relative binding preference).
Procedure: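 Protein binding microarray: GST-tagged full-length MvaT (P. aeruginosa PAO1) bound to two universal double-stranded 60-mer arrays (ME and HK), each with a constant 25-mer primer and a variable 35-mer region covering all 8-mers. The 8-mer E-score (rank-based, range -0.5 to 0.5, >0.45 = specific binding) is the mean of the two arrays.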

Row | Sequence | PBM 8-mer E-score
1 | TAAATTAA | 0.437
2 | ATACAATG | 0.204
3 | CTTATTCC | 0.221
4 | ACCTTGCG | -0.0997
5 | GGTATAAA | 0.339
6 | GGGAACTA | -0.0248
7 | GTTTTCAA | 0.148
8 | AGACTTGG | -0.179
9 | ATATTTGG | 0.177
10 | ATTCCTCA | 0.129
11 | AATAAAAA | 0.415
12 | ACAAATAC | 0.247
13 | AAGTACTC | 0.137
14 | GCTATTAA | 0.272
15 | CAGGTGTC | -0.277
16 | ACATAAAT | 0.301
17 | ATGAATAA | 0.368
18 | CATATATG | 0.449
19 | ACTTAATG | 0.287
20 | GGCACCCA | -0.148
21 | CTTTTACA | 0.0261
22 | GTTTATGA | 0.208

Row | Sequence | PBM 8-mer E-score
23 | CTTTATTA | 0.402
24 | ATAATATC | 0.437
25 | GACTAGTC | -0.0899
26 | CTTTTGGC | -0.0767
27 | ATCATAAG | 0.161
28 | AATATTAG | 0.394
29 | AGTACAGG | 0.0418
30 | ATAAAGAT | 0.333
31 | AACTCTGC | 0.143
32 | ATTACCGA | 0.0931
33 | GGGATTAA | 0.144
34 | CTATTAAA | 0.283
35 | GAGTTAAA | 0.25
36 | AAATAACG | 0.331
37 | AAGCACAG | -0.107
38 | ACATCCCA | -0.00783
39 | CCACGGTC | -0.022
40 | GAAACAGA | -0.0327
41 | CTAATAGC | 0.0517
42 | AATATGTG | 0.368
43 | AAGTTGTC | 0.168
44 | ACGTAAAC | -0.0262

Row | Sequence | PBM 8-mer E-score
45 | ACCTATGG | -0.149
46 | CACCTAAG | -0.143
47 | AAATATGA | 0.241
48 | GTTTATAA | 0.383
49 | CACATTAG | 0.162
50 | TAAATAGA | 0.291
51 | GAGTTTAA | 0.235
52 | GAATTACA | 0.175
53 | GAATTATC | 0.147
54 | CCGGCCTA | -0.174
55 | TATCTGAA | 0.238
56 | AAATAAAT | 0.428
57 | AGAAATCA | -0.0327
58 | AACTTATA | 0.415
59 | ACACCTCC | -0.0337
60 | CGTGAGAA | 0.0476
61 | CAATTAGA | 0.202
62 | AATGTTAA | 0.387
63 | ATCATAAA | 0.308
64 | ACATATAC | 0.287
65 | AAATTACT | 0.308
66 | CACTTCGC | -0.174

Row | Sequence | PBM 8-mer E-score
67 | CGGTTATC | 0.0552
68 | AAATTTGA | 0.189
69 | ACATAAAG | 0.101
70 | CTTATTAC | 0.367
71 | AATATTCA | 0.312
72 | AACTGACG | 0.0522
73 | CCAGGCAC | -0.347
74 | AAAAATTA | 0.275
75 | CATAATGA | 0.233
76 | GGGCCGAC | -0.267
77 | AGACTAGA | 0.16
78 | ACAGATGA | -0.0583
79 | GGGTAGCA | -0.213
80 | ACTATTAA | 0.411
81 | GCATAATA | 0.339
82 | CAGTTCAC | -0.0234
83 | AAAAAGGT | -0.0123
84 | AACCAGGC | -0.183
85 | GTAATGAC | -0.00906
86 | AATTATGG | 0.285
87 | AAACTTAA | 0.326
88 | ATAACAAT | 0.355

Row | Sequence | PBM 8-mer E-score
89 | GATAATTA | 0.419
90 | TTTTAAAA | 0.409
91 | ATAAGTCA | 0.17
92 | AAAGCTCC | -0.295
93 | GCATCCCC | -0.212
94 | CATGAGAA | -0.0314
95 | AATTAATG | 0.359
96 | CATAAATC | 0.163
97 | AGCTAATC | -0.0533
98 | CGTCTCAG | -0.227
99 | TAAGTTCA | 0.353
100 | ACTTATTA | 0.416
101 | CAGCTCGG | -0.199
102 | TCGTGACA | -0.206
103 | ATATCGTA | 0.207
104 | CTGCCACC | -0.166
105 | AAAAATAA | 0.403
106 | ATGTAAAT | 0.327
107 | AATGTTAT | 0.372
108 | ATATAAGC | 0.311
109 | TAAGTTAA | 0.426
